The panel holds about 79,000 compounds, 15% with a hit somewhere; the sample as a whole holds those more often. Rule as the data show it: active = growth inhibition above about 70%; inactive = the rest.
Key:
[1] = NCI Yeast Anticancer Drug Screen. Data for the rad50 strain (AID 155);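 also: 0% = growth of vehicle-only cultures of the same strain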; conditions: S. cerevisiae rad50 strain growth inhibition; at 50.0 µM; hits give high values
Method in brief: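 Growth of the mutant yeast was measured after compound exposure and referenced to vehicle-treated cultures.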

[2] = NCI Yeast Anticancer Drug Screen. Data for the mec2-1 strain (AID 157); conditions: S. cerevisiae mec2-1 strain, at 50.0 µM, hits give high values
Method in brief: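 Readout is yeast growth inhibition, normalised to vehicle-treated controls, in the mec2-1 strain exposed to compound.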

[3] = NCI Yeast Anticancer Drug Screen. Data for the sgs1 mgt1 strain (AID 161);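 also: 0% = growth of cultures given vehicle only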; conditions: S. cerevisiae sgs1 mgt1 strain, at 50.0 µM, hits give high values
Method in brief: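 Growth of a repair-deficient yeast mutant was monitored after compound treatment and expressed as inhibition relative to vehicle-treated cultures.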

[4] = NCI Yeast Anticancer Drug Screen. Data for the cln2 rad14 strain (AID 165);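 also: 0% = growth equal to vehicle treated cultures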; conditions: S. cerevisiae cln2 rad14 strain, at 50.0 µM, hits give high values
Method in brief: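 Relative to vehicle controls, growth inhibition of compound-treated cln2 rad14 yeast was recorded.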

[5] = NCI Yeast Anticancer Drug Screen. Data for the bub3 strain (AID 167); conditions: S. cerevisiae bub3 mutant strain, at 50.0 µM, hits give high values
Method in brief: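 Whole-cell yeast assay. The mutant strain was incubated with compounds, and growth inhibition was determined by comparison with vehicle-treated cells.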

[6] = NCI Yeast Anticancer Drug Screen. Data for the mlh1 rad18 strain (AID 175); conditions: S. cerevisiae mlh1 rad18 strain growth inhibition; at 50.0 µM; hits give high values
Method in brief: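 Test agents were incubated with a yeast strain of defined genotype (DNA damage repair defect). Inhibition of growth was derived by comparison with vehicle-exposed cultures.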

Measured: growth inhibition

O=C(Nc1ccc(Cl)c(Cl)c1)C(=O)Nn1c(=S)[nH]c2ccccc2c1=O
inactive: [1] -4.05% | [2] -16.4% | [3] 2.8% | [4] -1.5% | [5] -0.8% | [6] 0.65%

O=C(NC1(C(=O)O)CCCC1)c1ccccc1
inactive: [1] -34.5% | [2] -27.2% | [3] -12.7% | [4] -31.7% | [5] -4.35% | [6] 0.7%

CC1(C)C2CCC(OC(=O)c3ccc([N+](=O)[O-])cc3)C1C2 (stereo not given)
inactive: [1] 7.25% | [2] -5.15% | [3] 3.5% | [4] -8.1% | [5] 9.95% | [6] -20.8%

Cn1c(=O)n(C2OC(CO)C(O)C2O)c2ncnc(N)c21 (stereo not given)
inactive: [1] 8.9% | [2] 0.55% | [3] -5.8% | [4] -43.1% | [5] -2.9% | [6] 4.65%

COC(=O)C(Cc1[nH]c(N=Nc2ccc(Br)cc2)nc1N=Nc1ccc(Br)cc1)NC(C)=O (stereo not given)
inactive: [1] 43% | [2] -1% | [3] 27.1% | [4] -11.1% | [5] -3.55% | [6] -5.25%

CCOC(=O)C(C(=O)OCC)C(=O)c1cc(OC)c(OC)c(OC)c1
inactive: [1] 4.55% | [2] 10.6% | [3] -1.35% | [4] 7.35% | [5] 2.55% | [6] 6.5%

CC(CNC(N)=O)(CNC(N)=O)c1ccccc1
inactive: [1] -4.75% | [2] -9.05% | [3] -11.8% | [4] -21.6% | [5] -0.45% | [6] -25.1%

Cc1cccc(C(N)=S)n1
inactive: [1] 14.9% | [2] 7.5% | [3] 11.1% | [4] 23.9% | [5] 18.8% | [6] 22.5%

COc1ccc(C(C)c2cc(OC)c(OC)cc2OC)cc1 (stereo not given)
inactive: [1] 17.6% | [2] 10.8% | [3] 25.6% | [4] -29.2% | [5] 44.2% | [6] 37.8%

Cc1cc(=O)oc2c(-c3ccccc3)nnc(Cl)c12
inactive: [1] 21.4% | [2] 15% | [3] 16.2% | [4] 13.9% | [5] 18.1% | [6] 40.5%

O=C(O)c1cc(C(=O)O)c(-c2ccccc2)c(-c2ccccc2)c1
inactive: [1] 8.9% | [2] 2.25% | [3] -4.05% | [4] 0.65% | [5] 1.4% | [6] -5.3%

CCOc1ncnc2ccc(Cl)c(I)c12
inactive: [1] 12.2% | [2] 0.55% | [3] 24.6% | [4] 10.2% | [5] 35.9% | [6] 16.7%

O=C1CC(=O)N2C=CC=CC2N1 (stereo not given)
inactive: [1] -14.8% | [2] -21.6% | [3] -23.1% | [4] -4.7% | [5] -16.7% | [6] -13.5%

N#C/C(=C/C=C/c1ccco1)C(N)=O
inactive: [1] 9.9% | [2] 1.65% | [3] 15.6% | [4] 10.6% | [5] -6.25% | [6] 13.4%

CC1=C(c2ccco2)C(c2ccco2)OC1=O (stereo not given)
inactive: [1] 8.45% | [2] 27.2% | [3] 15.9% | [4] -16.6% | [5] 18.3% | [6] -7.3%

O=C(N[C@H](CO)[C@H](O)c1ccc([N+](=O)[O-])cc1)C(Cl)Cl
inactive: [1] 25.2% | [2] -4.05% | [3] 28.9% | [4] 9.55% | [5] 35.6% | [6] 10.7%

Cc1cc(C)c(NS(=O)c2cccc(C(F)(F)F)c2)c(C)c1 (stereo not given)
inactive: [1] -47.1% | [2] -26.5% | [3] -61% | [4] -9.75% | [5] -31.4% | [6] -43%

O=C(Nc1ccc(N=Nc2ccccc2)cc1)c1ccc(Cl)cc1
inactive: [1] -11.1% | [2] 2.3% | [3] 12.1% | [4] -60.1% | [5] 2.35% | [6] -7.95%

CCC(Oc1ccc(Cl)cc1Cl)C(=O)O (stereo not given)
inactive: [1] -4.4% | [2] -9.8% | [3] -8.65% | [4] -8.25% | [5] -10.2% | [6] -1.75%

C/C=C/C=C/C(=O)OCC
inactive: [1] 31.8% | [2] -2.25% | [3] -16.4% | [4] -2.4% | [5] 15.2% | [6] 14.3%

From PubChem BioAssay (NCI)
